Experimental findings from PubChem BioAssay (NCI) are described below.

Compounds without any hit were thinned out: in the full panel of roughly 79,000, 15% have a hit. A number with no mark means an inactive call. Active and inactive are the calls of the source. No stated cut-off is given here; in the data, active means growth inhibition above about 70%; inactive means the rest.

Test [1] is described as follows: NCI Yeast Anticancer Drug Screen. Data for the rad50 strain (AID 155).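 Further: 0% = growth of vehicle-only cultures of the same strain.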 The conditions noted are these: S. cerevisiae rad50 strain growth inhibition; at 50.0 µM; stronger effect = higher value. The essentials:
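Relative growth inhibition (compound vs vehicle) was measured in yeast with a defined repair-gene alteration.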

A short description of test [2]: NCI Yeast Anticancer Drug Screen. Data for the mec2-1 strain (AID 157). To be noted: S. cerevisiae mec2-1 strain, at 50.0 µM, stronger effect = higher value. The gist of the method: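 Growth inhibition is read against vehicle-treated controls after compound exposure of the mec2-1 yeast strain, which is defective in DNA damage repair or cell cycle control.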
The nature of test [3]: NCI Yeast Anticancer Drug Screen. Data for the sgs1 mgt1 strain (AID 161).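 Further: 0% = growth of cultures given vehicle only.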 To be noted: S. cerevisiae sgs1 mgt1 strain, at 50.0 µM, stronger effect = higher value. The essentials: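 Yeast cells carrying a defined DNA-repair defect were exposed to test compounds. Growth inhibition was measured relative to vehicle-treated controls.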
Test [4] can be described thus: NCI Yeast Anticancer Drug Screen. Data for the cln2 rad14 strain (AID 165).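 Further: 0% = growth equal to vehicle treated cultures.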 The conditions noted are these: S. cerevisiae cln2 rad14 strain, at 50.0 µM, stronger effect = higher value. The gist of the method: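 Growth inhibition, relative to vehicle-treated controls, is the read-out. The test organism is a yeast strain with defined genetic alterations, cln2 rad14.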
Test [5] can be described thus: NCI Yeast Anticancer Drug Screen. Data for the bub3 strain (AID 167). To be noted: S. cerevisiae bub3 mutant strain, at 50.0 µM, stronger effect = higher value. The essentials: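 Screening used yeast with an engineered genetic alteration affecting cell cycle control. Compound-exposed cultures were compared with vehicle cultures, and reduced growth was taken as inhibition.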

Test [6] can be described thus: NCI Yeast Anticancer Drug Screen. Data for the mlh1 rad18 strain (AID 175). To be noted: S. cerevisiae mlh1 rad18 strain growth inhibition; at 50.0 µM; stronger effect = higher value. The essentials: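 Cells of a genetically altered yeast strain, deficient in DNA damage repair, were treated with compound. Their growth was then compared with that of vehicle-treated cultures to give inhibition.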

Take `CC(=O)[O-].O=S(=O)(Nc1ncccn1)c1ccc(N=Cc2ccccc2O)cc1.O=S(=O)(Nc1ncccn1)c1ccc(N=Cc2ccccc2O)cc1.[Cu+2]`: the growth inhibition in test [1] is -7.4%; in test [2], -21.6%; in test [3], -17.4%; in test [4] it was -8.25%; in test [5], -17.6%.
Turning to `COC(=O)C(CC(=O)[C@H]1CC[C@H]2[C@@H]3CC=C4C[C@@H](OC(C)=O)CC[C@]4(C)[C@H]3CC[C@]12C)OC(C)=O` (stereo partly specified), the growth inhibition is 18.7% in test [1]; -6.2% in test [2]; 26.7% in test [3]; 28.9% in test [4]; -1.75% in test [5].
For the compound `FC(F)(F)c1cccc(CSCc2c(CSCc3cccc(C(F)(F)F)c3)c(CSCc3cccc(C(F)(F)F)c3)c(CSCc3cccc(C(F)(F)F)c3)c(CSCc3cccc(C(F)(F)F)c3)c2CSCc2cccc(C(F)(F)F)c2)c1`, the growth inhibition in test [1] is -12.7%; in test [2], -2.5%; in test [3] it was -6.35%; in test [4], 12.2%; in test [5], -7.65%.
On to `CCC1(CCCCCBr)OCCO1`, for which the growth inhibition is 13.9% in test [1]; 12.6% in test [2]; 19.6% in test [3]; 10.2% in test [4]; 14.8% in test [5].
Take `CCOC(=O)CCC(NC(=O)c1ccc(Nc2nc3cc(C(F)(F)F)ccc3nc2-c2ccccc2)cc1)C(=O)OCC` (stereo unspecified): the growth inhibition in test [1] is 12.9%; in test [2], 2.7%; in test [3] it was 12.1%; in test [4] it was 3.9%; in test [5] it was -5.35%.
Regarding `CC(C)=CCC[C@@H](C)C1[C@@H](OC2OC(CO)C(O)C(O)C2O)CC2(C)[C@@H]3CC(=O)C4C(C)(C)[C@@H](OC5OC(CO)C(O)C(O)C5O)CC[C@@]45C[C@@]35CC[C@]12C` (stereo partly specified), the growth inhibition is -17.4% in test [1]; -40% in test [2]; -27.1% in test [3]; -3.15% in test [4]; -20.8% in test [5].
Consider `CCC(=O)N1CCN(C(=O)CC)c2ccccc21`, for which the growth inhibition in test [1] is -3%; in test [2], -5.8%; in test [3] it was -0.25%; in test [4], -5.25%; in test [5], 0.75%.
On to `O=C(N/N=C/c1ccc(Cl)cc1)c1cc(-c2ccccc2)nc2ccccc12`, for which the growth inhibition in test [1] was 5.95%; in test [2] it was 22.3%; in test [3], 17.4%; in test [4], 21.7%; in test [5], 2%.
In the same order, the values of `CC1OC(c2ccc3c(c2O)C(=O)C2=C(C3=O)C3(O)C(=O)CC(C)(O)CC3(O)C=C2)CC(O)C1O` (stereo unspecified) are -19.2%, -23.1%, -19.4%, -8.1% and -21.8%.
For `O=[N+]([O-])c1ccc(S(=O)c2ccc([N+](=O)[O-])cc2)cc1`, the growth inhibition is 24.8% in test [1]; 11.6% in test [2]; 5.5% in test [3]; -11.1% in test [4]; -1.75% in test [5].
In the case of `COC(=O)N/N=C/c1ccccc1Cl`, the growth inhibition in test [1] was 4.55%; in test [2], -31%; in test [3] it was -18.6%; in test [4], -64.8%; in test [5], -12.5%.
Turning to `O=C(O)/C=C/c1ccc(Oc2ccccc2C(=O)O)o1`, the growth inhibition is -3.45% in test [1]; -7.15% in test [2]; 5.05% in test [3]; 2.3% in test [4]; -1.2% in test [5].
For `CCCCCC(=O)Cc1cc(OC)cc2c1C(=O)Oc1cc(O)c(C(=O)O)c(CC(=O)CCCCC)c1O2`, the growth inhibition is 83% (active) in test [1]; 86.5% (active) in test [2]; 85.8% (active) in test [3]; 79.4% (active) in test [4]; 80.1% (active) in test [5].
In the same order, the values of `O=[N+]([O-])c1ccc(Cl)cc1N/N=C/c1cccs1` are -46.1%, -40.2%, -40.8%, -9.5% and -30.8%.
For the compound `N#C/C(N)=C(\C#N)N=CN`, the growth inhibition in test [1] is -5.5%; in test [2] it was 5.5%; in test [3], -7.1%; in test [4], 34%; in test [5], -22.3%.
In the case of `O=C1/C=C2/C=CC=CN2C(=O)/C=C2/C=CC=CN12`, the growth inhibition is -1.6% in test [1]; -15.3% in test [2]; -15% in test [3]; 1.65% in test [4]; 0.95% in test [5].
Take `CC1CCC(O)C(C(O)CC2CC(=O)NC(=O)C2)C1` (stereo unspecified): the growth inhibition is 23.3% in test [1]; -3.3% in test [2]; 5.4% in test [3]; -21.7% in test [4]; 4% in test [5].
In the case of `COc1ccc(OCCO)cc1`, the growth inhibition in test [1] was -10.4%; in test [2] it was -17.8%; in test [3] it was -6.85%; in test [4], -27.1%; in test [5] it was -22.1%.
In the same order, the values of `O=C(O)c1ccc([N+](=O)[O-])cc1N(c1ccccc1)c1ccccc1` are 27.6%, 29.9%, 40.1%, 22.2% and 29.3%.
Turning to `CCOC(=O)C[C@](C)(O)C1CCCN1` (stereo partly specified), the growth inhibition in test [1] was 26.5%; in test [2], 11.8%; in test [3] it was 5.95%; in test [4], 5.3%; in test [5], -3%.
With `CC(C)NC(=O)CCSCCC(=O)NC(C)C`, the growth inhibition in test [1] was 3.6%; in test [2], -10.7%; in test [3] it was -3.75%; in test [4] it was -6.8%; in test [5] it was -17.9%.
With `CCC1(c2ccccc2)Nc2ccccc2C1=Nc1ccccc1` (stereo unspecified), the growth inhibition in test [1] is 20.1%; in test [2], 15.5%; in test [3], 20.2%; in test [4], 9.5%; in test [5], 11.7%.
In the same order, the values of `CC1CCCCN1P(N1CCCCC1C)N1CCCCC1C` (stereo unspecified) are 36.4%, 20.4%, 29%, 25.6% and 23.4%.
With `CN(C)[C@@H]1C(=O)C(C(=O)NCNc2cccc(C(=O)O)c2C(=O)O)=C(O)[C@@]2(O)C(=O)C3=C(O)c4c(O)cccc4[C@@](C)(O)[C@H]3C[C@@H]12`, the growth inhibition is 2.95% in test [1]; 6.45% in test [2]; 21.8% in test [3]; -17.2% in test [4]; -1.1% in test [5].
In the same order, the values of `CC(=O)OC1COC(n2c(O)c(N=NC(N)=S)c3cc(Br)ccc32)C(OC(C)=O)C1OC(C)=O` (stereo unspecified) are 41.1%, 8.2%, 46.2%, -34.2% and 27.1%.
`COc1cc(CN2CCCCC2)cc2cc(C(=O)O)c(=O)oc12`: the growth inhibition is 8.75% in test [1]; 7.55% in test [2]; -34.9% in test [3]; -1.15% in test [4]; -15.3% in test [5].
As for `CC1(C)OB(O)OC1(C)C`, the growth inhibition in test [1] is -10.4%; in test [2] it was 12.7%; in test [3] it was -35.2%; in test [4] it was 14.6%; in test [5], -0.9%.
On to `C=CC1CC[N-]CC1.[Cl][Cu][Cl]`, for which the growth inhibition in test [1] was 6.4%; in test [2], -1.9%; in test [3] it was 2.75%; in test [4], -7.6%; in test [5], -14.6%.
With `CCNC(CC(N)=O)C(=O)O` (stereo unspecified), the growth inhibition is -22.1% in test [1]; -3.75% in test [2]; 0.15% in test [3]; -4.05% in test [4]; -26.4% in test [5].
`CCCCCC/C(CC(=O)CCC(=O)NCCc1ccccc1)=N\NC(=O)c1ccc2ccccc2c1O`: the growth inhibition is 25% in test [1]; 20.2% in test [2]; 32.6% in test [3]; -49.2% in test [4]; 2.5% in test [5].
Regarding `N#CC1OC1c1ccccn1` (stereo unspecified), the growth inhibition in test [1] was -6.25%; in test [2], 7.05%; in test [3] it was -12.3%; in test [4], 9.05%; in test [5], 5.35%.
On to `C=Cc1ccc(OC2OC(CO)C(OC3OC(CO)C(O)C(O)C3O)C(O)C2O)cc1` (stereo unspecified), for which the growth inhibition in test [1] is 14.7%; in test [2] it was -18.9%; in test [3] it was -1.1%; in test [4], -58.9%; in test [5], -0.35%.
On to `COC(=O)N1C(c2ccccc2)(c2ccccc2)CS1(=O)=O`, for which the growth inhibition in test [1] was 15.2%; in test [2] it was 10.1%; in test [3], 9.3%; in test [4] it was 15.6%; in test [5] it was 11.8%.
As to `Cc1cc2c(cc1C)NS(=O)(=O)N2`, the growth inhibition in test [1] is 18.4%; in test [2], 10.4%; in test [3], 7.25%; in test [4], -21.7%; in test [5], 4.9%.
`CCc1n[nH]c(=O)n1NC(=O)/C=C\C(=O)O`: the growth inhibition in test [1] is -12.2%; in test [2] it was -16.1%; in test [3], -23.9%; in test [4], -17.7%; in test [5] it was -10.7%.
In the same order, the values of `CN(C)c1ccc(/C=C2/CC(=O)N(c3ccccc3)C2=O)cc1` are 16.3%, 1.15%, 25.1%, -35.3% and -0.9%.
On to `COc1nc(N)c([N+](=O)[O-])c(OC)n1`, for which the growth inhibition in test [1] is -11.9%; in test [2], -14.8%; in test [3], -2.7%; in test [4], -28.2%; in test [5], -9.85%.
In the same order, the values of `OCc1ccccc1CO` are -19.6%, -15%, -9.25%, 13.3% and -3.75%.
For `O=C1c2cccc3c(Br)ccc(c23)C(=O)N1CCCN1CCOCC1`, the growth inhibition in test [1] was 63.5%; in test [2], 77.7% (active); in test [3], 80.2% (active); in test [4], 86.7% (active); in test [5], 92.5% (active).
In the case of `COc1ccccc1-n1on1-c1ccccc1OC`, the growth inhibition in test [1] is 4.3%; in test [2], 18.1%; in test [3], -3.4%; in test [4] it was -30.9%; in test [5] it was 9.75%; in test [6], 20.1%.
